NOMO-1 viab: STK33 inhibitor candidate reducing NOMO-1 cell viability; AID 2330; 37,000 tested, 7.5% active; NOMO-1 AML viability, CellTiter-Glo luminescence, 72 h; inhibition, % (no concentration beside the values); in the data active = inhibition above about 80%; inconclusive = no clear call, values can overlap the other calls
PD-1 reversal: activators reversing PD-1 mediated T-cell inhibition; primary human CD4 T cells, PD-L1 beads, CellTiter-Glo 96 h; activation, % (no concentration beside the values); 29,000 tested, under 10 active; call rule not given here;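 note: 0% = median vehicle wells and 100% = positive control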
STK33 inh: human STK33 kinase inhibition | Q9BYT3 | ADP-Glo luminescence, MBP substrate | AID 2322 | 27,000 tested, 0.44% active | inhibition, % at 12.5 µM; in the data active = inhibition above about 20%; inconclusive = no clear call, values can overlap the other calls
Target sequence (Q9BYT3 whole entry, looked up): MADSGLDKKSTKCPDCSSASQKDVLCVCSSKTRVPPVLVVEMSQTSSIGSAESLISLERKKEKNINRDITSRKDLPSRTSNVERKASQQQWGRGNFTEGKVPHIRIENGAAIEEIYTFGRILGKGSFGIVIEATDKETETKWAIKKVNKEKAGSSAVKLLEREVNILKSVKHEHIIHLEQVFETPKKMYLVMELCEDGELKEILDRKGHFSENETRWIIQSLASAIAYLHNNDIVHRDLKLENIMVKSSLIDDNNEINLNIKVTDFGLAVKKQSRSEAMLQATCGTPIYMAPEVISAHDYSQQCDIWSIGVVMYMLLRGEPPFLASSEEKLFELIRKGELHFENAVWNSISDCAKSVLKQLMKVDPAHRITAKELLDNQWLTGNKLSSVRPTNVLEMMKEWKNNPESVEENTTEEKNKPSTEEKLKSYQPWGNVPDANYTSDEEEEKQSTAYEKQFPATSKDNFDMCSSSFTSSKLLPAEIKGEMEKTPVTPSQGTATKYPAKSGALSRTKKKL
Starred values were filed as active, the others as inactive; ? = inconclusive; nt = not tested or not shown; ! = not active in a repeat. Many of the other results were omitted from the sample, so hits are more common in it than they were.

SMILES	NOMO-1 viab	PD-1 reversal	STK33 inh
C[C@@H]1CN([C@H](C)CO)C(=O)c2cc(NC(=O)Nc3ccccc3)ccc2O[C@@H]1CN(C)Cc1ccc(Oc2ccccc2)cc1	38	-1	nt
C[C@H]1CN([C@@H](C)CO)C(=O)c2cc(NC(=O)C3CC3)ccc2O[C@H]1CN(C)S(C)(=O)=O	0	2	4
C[C@@H]1CCCCO[C@H](CN(C)Cc2ccc(Cl)c(Cl)c2)[C@@H](C)CN([C@H](C)CO)C(=O)c2cc(NS(=O)(=O)c3ccc(F)cc3)ccc2O1	61	-1	1
COC(=O)C1=C(C)NC(C)=C(C(=O)OCCN(C)Cc2ccccc2)C1c1cccc([N+](=O)[O-])c1 (stereo not given)	142*!	-10	2
C[C@H](CO)N1C[C@H](C)[C@H](CN(C)Cc2ccc3cccnc3c2)OCc2cnnn2CCCC1=O	nt	nt	0
COc1ccc(S(=O)(=O)Nc2ccc3c(c2)C(=O)N([C@@H](C)CO)C[C@@H](C)[C@@H](CN(C)Cc2ccc(-c4ccccc4)cc2)O3)cc1	91*	-2	3
Cc1cc2ncn(CC(O)COc3ccc(C(C)C)cc3)c2cc1C (stereo not given)	?	-6	0
C[C@@H]1CN([C@@H](C)CO)C(=O)c2cc(NC(=O)Cc3cn(C)c4ccccc34)ccc2O[C@@H]1CN(C)Cc1ccncc1	31	-3	1
C[C@H]1CN([C@@H](C)CO)C(=O)c2cc(NC(=O)NC3CCCCC3)ccc2O[C@@H]1CN(C)Cc1ccc2c(c1)OCO2	26	1	1
Cc1nn(CC(N)=S)c(C)c1Br	31	0	nt
COc1ccc(C(=O)C(C)Oc2cccc(NC(=O)c3cccc([N+](=O)[O-])c3)c2)cc1 (stereo not given)	-9	nt	0
C[C@@H]1CN([C@H](C)CO)C(=O)c2cccc(NC(=O)c3nc4ccccc4s3)c2O[C@H]1CN(C)C	25	-1	nt
C[C@H](CO)N1C[C@H](C)[C@@H](CN(C)C(=O)Nc2cccc3ccccc23)Oc2c(NC(=O)Nc3cccc4ccccc34)cccc2C1=O	32	nt	nt
O=C(CSc1nc2ccccc2c(=O)n1-c1ccccc1)Nc1cccc([N+](=O)[O-])c1	8	nt	-1
C[C@@H]1CN([C@H](C)CO)C(=O)Cc2cc(NC(=O)C3CCCCC3)ccc2O[C@H]1CN(C)C(=O)Nc1ccc2c(c1)OCO2	12	2	-4
C[C@@H]1CN([C@@H](C)CO)C(=O)c2cc(NC(=O)Nc3ccc(C(F)(F)F)cc3)ccc2O[C@H]1CN(C)Cc1ccc(C(F)(F)F)cc1	117*	-12	5
C[C@@H]1CCCCO[C@H](CN(C)Cc2ccc3c(c2)OCO3)[C@@H](C)CN([C@H](C)CO)C(=O)c2cc(NC(=O)Nc3ccc(F)cc3)ccc2O1	70	-3	-5
C[C@@H]1CC[C@]2(C(=O)O)CC[C@]3(C)C(=CCC4[C@@]5(C)CC[C@@H](O)[C@](C)(C(=O)O)C5CC[C@]43C)C2[C@H]1C (stereo not given in full)	8	0	-5
O=C(CSc1nc(-c2ccc(Cl)cc2)cc(C(F)(F)F)n1)c1ccccc1	32	0	5
Cc1ccc(S(=O)(=O)N(C)C[C@H]2Oc3ccc(NC(=O)Cn4cnnn4)cc3C(=O)N([C@@H](C)CO)C[C@H]2C)cc1	16	nt	3
C[C@H]1CN([C@@H](C)CO)C(=O)c2cccc(NC(=O)C3CCCCC3)c2O[C@@H]1CN(C)Cc1ccc(Cl)c(Cl)c1	91*	1	nt
C[C@@H]1CN([C@H](C)CO)C(=O)Cc2cc(NC(=O)Cc3ccccc3)ccc2O[C@H]1CN(C)C(=O)Nc1ccc(F)cc1	8	1	1
COc1ccc(S(=O)(=O)Nc2ccc3c(c2)CC(=O)N([C@H](C)CO)C[C@H](C)[C@H](CN(C)Cc2ccc(C(=O)Nc4ccccc4N)cc2)O3)cc1	140*	1	nt
C[C@H]1CN([C@@H](C)CO)C(=O)c2cccc(NC(=O)C3CCCCC3)c2O[C@H]1CN(C)S(=O)(=O)c1cccs1	17	-3	-2
COc1ccc(OC)c(C(=O)CSc2nnc(-c3ccccn3)n2-c2ccc(C)cc2)c1	0	2	2
SMILES	NOMO-1 viab	PD-1 reversal	STK33 inh
C[C@H]1CN([C@@H](C)CO)C(=O)c2cc(N(C)C)ccc2O[C@@H]1CN(C)Cc1ccc(C(=O)Nc2ccccc2N)cc1	112*	-2	nt
COc1ccc(CN(C)C[C@@H]2Oc3ccc(NS(=O)(=O)c4ccccc4)cc3CC(=O)N([C@H](C)CO)C[C@@H]2C)cc1	6	1	1
C[C@@H]1CN([C@H](C)CO)C(=O)c2cccc(NS(=O)(=O)c3cccs3)c2O[C@H]1CN(C)S(=O)(=O)c1ccccc1	-1	4	nt
COc1ccc(CN2C(=O)C(O)(CC(=O)c3ccc(C)s3)c3ccccc32)cc1OC (stereo not given)	114*	nt	0
C[C@@H]1CN([C@@H](C)CO)C(=O)Cc2cc(NC(=O)CCCCCC(=O)Nc3ccccc3N)ccc2O[C@@H]1CN(C)Cc1ccncc1	34	0	nt
c1cc(-c2nc3ccccc3s2)nc(-c2nc3ccccc3s2)c1	15	0	nt
C[C@H]1CN([C@@H](C)CO)C(=O)c2cc(NC(=O)Nc3cccc4ccccc34)ccc2O[C@@H]1CN(C)Cc1ccc(-c2ccccc2)cc1	102*	-4	-2
CCCCn1c2ccccc2c2nnc(SCC(=O)c3ccc(Cl)cc3)nc21	-12	nt	-3
CC(=O)N1CCN(c2ccc(OCC3CO[C@](Cn4ccnc4)(c4ccc(Cl)cc4Cl)O3)cc2)CC1 (stereo not given in full)	107*	nt	5
COc1ccc(NC(=O)Nc2cccc3c2O[C@@H](CN(C)Cc2ccc(-c4ccccc4)cc2)[C@@H](C)CN([C@H](C)CO)C3=O)cc1	113*	-2	nt
CC(C)(C)C1CC=C2[C@H](C1)[C@@H](c1ccsc1)C(C#N)=C(N)C2(C#N)C#N (stereo not given in full)	23	0	nt
C=C1C(=O)O[C@@H]2[C@H]3C(=C)[C@@H](O[C@@H]4O[C@H](CO)[C@@H](O)[C@H](O)[C@H]4O)C[C@H]3C(=C)C[C@@H](O)[C@@H]12	7	-1	4
C[C@H](CO)N1C[C@H](C)[C@H](CN(C)Cc2ccc(-c3ccccc3)cc2)Oc2ccc(NC(=O)Nc3cccc4ccccc34)cc2C1=O	120*	-4	nt
C[C@@H]1CN([C@@H](C)CO)C(=O)c2cc(NC(=O)Nc3ccc(C(F)(F)F)cc3)ccc2O[C@H]1CN(C)Cc1ccc2c(c1)OCO2	59	-3	nt
COc1ccc(S(=O)(=O)Nc2ccc3c(c2)CC(=O)N([C@H](C)CO)C[C@@H](C)[C@H](CN(C)Cc2ccccc2)O3)cc1	-10	2	1
COc1ccc(CN(C)C[C@H]2Oc3ccc(NC(=O)Nc4ccc(C(F)(F)F)cc4)cc3C(=O)N([C@H](C)CO)C[C@H]2C)cc1	129*	nt	nt
C[C@H]1CN([C@@H](C)CO)C(=O)Cc2cc(NC(=O)Cc3ccccc3)ccc2O[C@@H]1CN(C)Cc1ccc(-c2ccccc2)cc1	43	0	6
C[C@H]1CN([C@@H](C)CO)C(=O)c2cc(NS(=O)(=O)c3ccccc3)ccc2O[C@@H]1CN(C)Cc1ccc(Cl)c(Cl)c1	55	-4	-2
Cc1noc(C)c1NC(=O)N(C)C[C@@H]1Oc2c(NC(=O)c3nc4ccccc4s3)cccc2C(=O)N([C@@H](C)CO)C[C@H]1C	26	1	nt
CCSc1nccc(-c2ccc3c(c2)CCC(C)(C)O3)n1	9	0	nt
C[C@@H]1CN([C@H](C)CO)C(=O)c2cc(NC(=O)Nc3cccc4ccccc34)ccc2O[C@@H]1CN(C)Cc1ccccc1	57	nt	nt
O=C(CCN1C(=O)C2C3c4ccccc4C(c4ccccc43)C2C1=O)Oc1cccc2cccnc12 (stereo not given)	118*	-16	-1
Cc1noc(C)c1S(=O)(=O)Nc1ccc2c(c1)C(=O)N([C@H](C)CO)C[C@H](C)[C@H](CN(C)S(=O)(=O)c1cccs1)OCCCC[C@@H](C)O2	12	-1	1
C=CCN1C(=O)C(O)(CC(=O)c2ccc(OC)c([N+](=O)[O-])c2)c2ccccc21 (stereo not given)	119*	-10	2
Cc1ccc(S(=O)(=O)N(C)C[C@H]2Oc3ccc(NC(=O)Nc4ccc(F)cc4)cc3CC(=O)N([C@@H](C)CO)C[C@H]2C)cc1	44	-2	-3

Bioassay records deposited in PubChem by Broad Institute.
